Molecules are shown by their SMILES. Values joined by “and” are separate entries in the source; they are usually repeats but may differ in a detail not shown here. Equal entries are not always repeated. Results filed as inconclusive are left out. A call without a number means that no potency is given here. Active and inactive are the calls of the source. The call rests on the fitted dose curve; in most records, active means well fitted cell-killing curve with a large enough effect in the repeat runs; inconclusive means weak or mixed curves, or effect the other way; inactive means flat fitted curve, though single readings scatter.

The values below come from PubChem BioAssay (Tox21).
Potency means the concentration at half of the fitted maximal effect.

The test is described as follows: Human pregnane X receptor (PXR) small molecule agonists, qHTS cell viability counter screen (AID 1346977). Further: nearly all actives have a fitted effect of over 50% in size. Particulars: PXR-Luc HepG2 viability, CellTiter-Fluor, 24 h; series mostly up to 92.4 µM. The source says: U.S. Tox21 Program National Center for Advancing Translational Sciences [NCATS] NIH Chemical Genomics Center [NCGC] U.S. Environmental Protection Agency [EPA] National Institutes of Environmental Health Sciences [NIEHS] National Toxicology Program [NTP] U.S. Food and Drug Administration [FDA] Tox21 Assay Overview: The human pregnane X receptor (hPXR) regulates the expression of several drug metabolizing enzymes and induction of these proteins is a major mechanism for developing drug resistance in cancer. One such key enzyme catalyzing the drug metabolism is cytochrome P450 3A4 (CYP3A4). Changes in CYP3A4 expression affect drug metabolism, thereby reducing the therapeutic efficacy and altering toxicological response to a drug and which finally causes adverse drug interaction. To screen Tox21 libraries for compounds that activate hPXR-mediated CYP3A4 gene expression, PXR-Luc HepG2 cells were used. Also cytotoxicity of the compounds was tested in parallel by measuring the cell viability using CellTiter-Fluor assay system in the same wells.
Tox21 Assay Protocol Summary: PXR-Luc HepG2 cells were dispensed at 2,000 per well in 5uL of assay medium containing 5% charcoal-stripped FBS into white solid bottom 1536-well plates (Corning Life Sciences, Corning, NY) using a Multidrop Combi (Thermo Scientific, Waltham, MA) dispenser. The assay plates were incubated at 37 C and 5% CO2 for 5hr, and then 23nL of compounds dissolved in DMSO and positive control were transferred using a Pintool station (Wako, San Diego, CA). The assay plates were incubated at 37C and 5% CO2 for 24hr. For cytotoxicity read, after 23hr incubation at 37C, 1uL CellTiter-Fluor reagent (Promega Corporation, Madison, WI) was added to each well of the assay plates using Flying Reagent Dispenser (FRD, Aurora Discovery, San Diego, CA). After 1hr incubation at 37C and 5% CO2, the fluorescence signal was quantified using a ViewLux plate reader (PerkinElmer, Shelton, CT).
Background: qHTS replaces the single test concentration by a dilution series.
As to `CCCCN(CCCC)C(=S)S`, the Potency result was “inactive”.
Under `CC(=O)[O-].CC(=O)[O-].O.O.O.[Pb+2]` stands “inactive”.
For `CC[C@]1(O)CC[C@H]2[C@@H]3CCC4=CCCC[C@@H]4[C@H]3CC[C@@]21C` the value was “inactive”; for `C#CCO`, “inactive”; for `CCC1(CC)C(=O)N=C(O)NC1=O`, “inactive”.
Under `Nc1ccccc1-c1ccccc1` stands “inactive”; under `O=[N+]([O-])c1ccccc1-c1ccccc1`, “inactive”; under `[Cl-].[Cl-].[Cl-].[Yb+3]`, “inactive”.
Take `O=C(CCCCl)c1ccc(F)cc1`: the Potency entry was “inactive”.
For `O.O.O.O.O.O.O=S(=O)([O-])[O-].[Ni+2]` the value was “inactive”; for `CN=C=O`, “inactive”.
For `C=CCBr` the value was “inactive”.
For `O.O.O.O.O.O.O.O=S(=O)([O-])[O-].[Co+2]` the value was “inactive”; for `C1=CCC=C1`, “inactive”.
In the case of `NC1CCC(CC2CCC(N)CC2)CC1` (stereo not given), the Potency result was “inactive”.
Under `CCCCC/C=C\C/C=C\C/C=C\C/C=C\CCCC(=O)NCC(=O)O` stands “inactive”; under `Nc1nc(N)nc(Cl)n1`, “inactive”; under `CCCCCCCCCCCCCCn1cc[n+](C)c1`, 12.2 µM (active) and 27 µM (active).
As for `CCc1cccc(C)c1N(C(=O)CCl)[C@@H](C)COC`, the Potency result was “inactive”.
For `CCC(C)Nc1c([N+](=O)[O-])cc(C(C)(C)C)cc1[N+](=O)[O-]` (stereo not given) the value was “inactive”; for `CC(C)C(Nc1ccc(C(F)(F)F)cc1Cl)C(=O)OC(C#N)c1cccc(Oc2ccccc2)c1` (stereo not given), “inactive”.
For `CCCCC(CC)COC(=O)c1ccccc1C(=O)OCC(CC)CCCC` (stereo not given) the value was “inactive”; for `Nc1cc(Cl)ccc1Cl`, “inactive”.
For the molecule `CC(Cc1ccc(OCC(=O)O)cc1)NCC(O)c1csc(C(F)(F)F)n1` (stereo not given), the Potency entry was “inactive”.
Under `Cc1cc2c3c(c1)C(c1ccccc1)=N[C@@H](NC(=O)c1ccncc1)C(=O)N3CC2` stands “inactive”; under `CCN(CC)C(=O)N[C@@H]1C=C2c3cccc4[nH]cc(c34)C[C@@H]2N(C)C1`, “inactive”; under `Clc1cc(Cl)c(-c2cc(Cl)c(Cl)cc2Cl)cc1Cl`, “inactive”.
Under `O=C(N[C@H]1N=C(c2ccccc2F)c2cccc3c2N(CC3)C1=O)c1cc2ccccc2[nH]1` stands “inactive”.
Under `COC(=O)/C=C(\C)OP(=O)(OC)OC` stands “inactive”.
On to `COP(=S)(NC(C)C)Oc1ccc(C)cc1[N+](=O)[O-]` (stereo not given), for which the Potency entry was “inactive”.
For `N#CC(C#N)=NNc1cccc(Cl)c1` the value was 3.86 µM (active); for `CC(C)=CCN1CC[C@@]2(C)c3cc(O)ccc3C[C@@H]1[C@@H]2C`, 17 µM (active); for `N#Cc1c2ccccc2cc2ccccc12`, “inactive”.
For `Cc1c([N+](=O)[O-])cc2c(c1[N+](=O)[O-])C(C)(C)CC2(C)C` the value was “inactive”; for `Nc1c(Cl)c(Cl)c(Cl)c(Cl)c1Cl`, “inactive”; for `CCOP(=O)(OCC)Oc1cc(C)nc(C(C)C)n1`, “inactive”.
Under `COc1ccc(Cc2nccc3cc(OC)c(OC)cc23)cc1OC` stands 9.44 µM (active).
With `O=C1C2(Cl)C3(Cl)C4(Cl)C(Cl)(Cl)C5(Cl)C3(Cl)C1(Cl)C5(Cl)C24Cl` (stereo not given), the Potency was 42.6 µM (active).
For `CCC[CH2][Sn]([CH2]CCC)([CH2]CCC)[CH2]CCC` the value was 15.4 µM (active); for `N#Cc1ccc(N(CC(N)=O)CC(F)(F)F)cc1C(F)(F)F`, “inactive”.
